Assay results: paper PMC5540273 (PLoS ONE, 2017)

Experiments:
Conditions in all cases: concentration: 1 μM, replicates: in singlicate; n = 1
EPHB6 = tested on: EPHB6
ERBB2 = tested on: ERBB2
ERBB3 = tested on: ERBB3
ERBB4 = tested on: ERBB4
ERK1 = tested on: T1, ERK1
T1 construct: gene MAPK3

ERK2 = tested on: T2, ERK2
T2 construct: gene MAPK1

ERK3 = tested on: T3, ERK3
T3 construct: gene MAPK6

ERK4 = tested on: T4, ERK4
T4 construct: gene MAPK4

ERK5 = tested on: T5, ERK5
T5 construct: gene MAPK7

ERK8 = tested on: T6, ERK8
T6 construct: gene MAPK15

ERN1 = tested on: ERN1
FAK = tested on: T7, FAK
T7 construct: gene PTK2

FER = tested on: FER
FES = tested on: FES
FGFR1 = tested on: FGFR1
FGFR2 = tested on: FGFR2
FGFR3 = tested on: FGFR3
FGFR4 = tested on: FGFR4
FGR = tested on: FGR
FLT1 = tested on: FLT1
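Further: KINOMEscan kinase panel screen.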

SMILES | %Inh (EPHB6) | %Inh (ERBB2) | %Inh (ERBB3) | %Inh (ERBB4) | %Inh (ERK1) | %Inh (ERK2) | %Inh (ERK3) | %Inh (ERK4) | %Inh (ERK5) | %Inh (ERK8) | %Inh (ERN1) | %Inh (FAK) | %Inh (FER) | %Inh (FES) | %Inh (FGFR1) | %Inh (FGFR2) | %Inh (FGFR3) | %Inh (FGFR4) | %Inh (FGR) | %Inh (FLT1)
COc1cc2c(cc1OC[C@@H](O)CO)ncc1c3ccc(C#N)cc3[nH]c21 | 44% | 22% | 2% | 0% | 0% | 15% | 0% | 7% | 0% | 33% | 0% | 0% | 0% | 8% | 0% | 0% | 0% | 0% | 30% | 0%
O=C(NOCC1CC1)c1ccc(F)c(F)c1Nc1ccc(I)cc1Cl | 0% | 0% | 0% | 0% | 0% | 8% | 0% | 17% | 0% | 8% | 0% | 0% | 0% | 0% | 0% | 0% | 0% | 0% | 0% | 10%
Nc1nccc(-c2c(-c3ccc(F)cc3)ncn2C2CCN(CC(F)(F)F)CC2)n1 [SB-236560] | 44% | 59% | 4% | 34% | 0% | 0% | 0% | 0% | 0% | 16% | 0% | 0% | 4% | 0% | 0% | 0% | 0% | 0% | 0% | 9%
O=c1cc(N2CCOCC2)nc2n(Cc3cccc4ccccc34)ccn12 [GSK2333389] | 12% | 0% | 0% | 0% | 3% | 0% | 0% | 25% | 0% | 43% | 10% | 1% | 1% | 0% | 4% | 0% | 7% | 0% | 9% | 30%
COC(=O)Nc1nc2cc(Oc3ccc(NC(=O)Nc4cc(F)ccc4F)cc3)ccc2[nH]1.Cl [GW701424] | 5% | 43% | 26% | 27% | 0% | 3% | 8% | 0% | 0% | 0% | 0% | 0% | 0% | 0% | 0% | 0% | 19% | 6% | 9% | 99%
Fc1ccc(-c2ncn(CCCN3CCOCC3)c2-c2cccnc2)cc1 [SB-211743] | 0% | 0% | 0% | 0% | 0% | 8% | 0% | 0% | 0% | 29% | 18% | 0% | 21% | 0% | 0% | 0% | 2% | 0% | 0% | 8%
CN1c2ccc(NCc3ccc(F)cc3)cc2-c2c(cnn2C)S1(=O)=O | 0% | 7% | 27% | 0% | 0% | 0% | 0% | 0% | 3% | 22% | 0% |  | 0% | 4% | 2% | 2% | 0% | 0% | 0% | 0%
Nc1nc(-c2ccc3c(N)n[nH]c3c2)cc(N2CCCC2)n1 [GSK2227430] | 19% | 0% | 0% | 8% | 0% | 0% | 0% | 24% | 0% | 0% | 0% | 0% | 0% | 1% | 0% | 38% | 0% | 0% | 20% | 14%
O=c1cc(N2CCOCC2)nc2n(Cc3cccc(C(F)(F)F)c3)ccn12 [GSK2297543] | 0% | 16% | 0% | 5% | 0% | 0% | 0% | 12% | 0% | 0% | 6% | 0% | 34% | 0% | 11% | 0% | 19% | 1% | 17% | 17%
COc1ccc(COc2cc(-n3cnc4ccccc43)sc2C(N)=O)cc1 [GSK1024304] | 0% | 28% | 0% | 24% | 5% | 0% | 15% | 13% | 8% | 0% | 2% | 0% | 6% | 16% | 0% | 0% | 1% | 0% | 10% | 24%
O=C1Cc2cc(Nc3nc(NCc4cccc(S(=O)(=O)C(F)(F)F)c4)ncc3C(F)(F)F)ccc2N1 | 0% | 6% | 9% | 4% | 0% | 9% | 31% | 25% | 0% | 0% | 0% | 0% | 0% | 7% | 0% | 1% | 5% | 0% | 0% | 0%
COCCNC(=O)c1ccc(-c2cc(C(=O)NC3CC3)cc(F)c2C)cc1 [GW868318] | 23% | 13% | 29% | 8% | 2% | 25% | 6% | 8% | 0% | 29% | 38% | 3% | 1% | 32% | 17% | 3% | 7% | 3% | 32% | 7%
c1ccc(-c2n[nH]cc2-c2ccnc3ccccc23)nc1 [GW271431] | 10% | 9% | 0% | 25% | 0% | 6% | 10% | 11% | 0% | 0% | 0% | 0% | 31% | 0% | 6% | 0% | 13% | 11% | 26% | 47%
CCc1nc(-c2cccc(C)c2)c(-c2ccnc(NCc3ccccc3)c2)s1 | 5% | 22% | 2% | 3% | 0% | 11% | 0% | 5% | 3% | 0% | 16% | 0% | 0% | 6% | 0% | 8% | 0% | 0% | 8% | 0%
COc1ccc(Nc2nccc(N3CCC(NC(=O)Nc4cccc(C(C)=O)c4)C3)n2)cc1 (centres unmarked) [GSK1379731] | 0% | 14% | 0% | 5% | 0% | 0% | 7% | 0% | 0% | 25% | 0% | 0% | 12% | 1% | 3% | 0% | 2% | 30% | 20% | 33%
CNc1ncnc2[nH]ncc12 [SKF-18355] | 0% | 17% | 22% | 4% | 0% | 0% | 0% | 0% | 0% | 14% | 33% | 0% | 30% | 0% | 0% | 0% | 5% | 0% | 0% | 0%
Cc1c2ccc(N(C)c3ccnc(Nc4cccc(S(N)(=O)=O)c4)n3)cc2nn1Cc1ccccc1.Cl.Cl [GW787226] | 98.9% | 0% | 0% | 0% | 0% | 0% | 0% | 0% | 12% | 3% | 0% | 0% | 63% | 36% | 65% | 85% | 59% | 19% | 57% | 98.9%
Cc1cccc(-c2nc(Nc3ccc4ncsc4c3)c3ccccc3n2)n1 [GW867588] | 0% | 6% | 21% | 25% | 0% | 2% | 0% | 0% | 0% | 0% | 38% | 3% | 0% | 13% | 0% | 0% | 0% | 0% | 17% | 0%
